Tests used:
Experiment in all cases: log2 ratio of Biotin-Ahx-Ub-VS probe labelling (fragment/DMSO); higher = less target engagement (more negative = stronger competition), active = hit call of the paper (q ≤ 0.05, log2 ratio ≤ -1)
Settings in all cases: compound concentration: 200 uM; treatment time: 3 h
[1] = target: T1, OTUD6B (UniProt Q8N6M0)
T1 sequence (whole entry): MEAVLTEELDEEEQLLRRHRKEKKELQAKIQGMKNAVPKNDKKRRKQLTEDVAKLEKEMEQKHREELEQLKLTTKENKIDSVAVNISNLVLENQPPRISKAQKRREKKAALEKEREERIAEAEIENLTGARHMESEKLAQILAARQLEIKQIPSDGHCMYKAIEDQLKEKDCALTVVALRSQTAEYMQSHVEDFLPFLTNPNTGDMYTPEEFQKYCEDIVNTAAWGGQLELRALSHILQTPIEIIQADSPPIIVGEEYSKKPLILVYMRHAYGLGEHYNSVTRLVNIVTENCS
How it was run: (§1)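 Lysate from HEK293T cells, 495 µg per sample in Tris/CHAPS/IGEPAL buffer with protease inhibitors, was treated for 3 h in triplicate with fragment at 200 µM or vehicle. Biotin-Ahx-Ub-VS was next added at 0.5 µM final for 1 h. The labelled DUBs were enriched with NeutrAvidin, digested with LysC and trypsin, and run by diaPASEF LC-MS/MS, with values given as average log2 fragment/vehicle ratios by unpaired t-test on global-median-normalised Spectronaut quantities of proteins with ≥2 unique peptides.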

[2] = target: T2, OTUD7B (UniProt Q6GQQ9)
T2 sequence (whole entry): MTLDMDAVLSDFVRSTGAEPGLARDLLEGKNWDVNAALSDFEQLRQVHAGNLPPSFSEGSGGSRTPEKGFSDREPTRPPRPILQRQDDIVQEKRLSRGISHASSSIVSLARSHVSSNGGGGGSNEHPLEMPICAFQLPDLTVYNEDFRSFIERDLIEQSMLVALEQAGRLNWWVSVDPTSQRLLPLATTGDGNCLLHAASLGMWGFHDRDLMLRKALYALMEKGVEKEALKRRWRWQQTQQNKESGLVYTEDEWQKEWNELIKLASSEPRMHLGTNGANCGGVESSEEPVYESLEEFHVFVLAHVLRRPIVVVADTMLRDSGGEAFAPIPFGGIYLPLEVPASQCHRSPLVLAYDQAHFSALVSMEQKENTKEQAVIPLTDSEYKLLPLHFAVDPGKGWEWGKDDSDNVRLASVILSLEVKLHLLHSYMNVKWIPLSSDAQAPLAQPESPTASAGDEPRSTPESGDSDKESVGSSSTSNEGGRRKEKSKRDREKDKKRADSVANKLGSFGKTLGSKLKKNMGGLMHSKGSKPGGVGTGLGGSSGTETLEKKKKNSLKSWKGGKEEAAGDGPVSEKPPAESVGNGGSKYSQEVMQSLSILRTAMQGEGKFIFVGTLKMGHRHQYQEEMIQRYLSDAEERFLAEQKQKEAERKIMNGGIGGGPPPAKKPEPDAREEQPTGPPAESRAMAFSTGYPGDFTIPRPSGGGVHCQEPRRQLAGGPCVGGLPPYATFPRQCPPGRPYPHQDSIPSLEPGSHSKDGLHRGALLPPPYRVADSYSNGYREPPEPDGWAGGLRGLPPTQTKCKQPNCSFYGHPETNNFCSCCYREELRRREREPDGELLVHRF
How it was run: as §1

[3] = target: PRPF8 (UniProt Q6P2Q9)
How it was run: as §1

[4] = target: T3, PSMD7 (UniProt P51665)
T3 sequence (whole entry): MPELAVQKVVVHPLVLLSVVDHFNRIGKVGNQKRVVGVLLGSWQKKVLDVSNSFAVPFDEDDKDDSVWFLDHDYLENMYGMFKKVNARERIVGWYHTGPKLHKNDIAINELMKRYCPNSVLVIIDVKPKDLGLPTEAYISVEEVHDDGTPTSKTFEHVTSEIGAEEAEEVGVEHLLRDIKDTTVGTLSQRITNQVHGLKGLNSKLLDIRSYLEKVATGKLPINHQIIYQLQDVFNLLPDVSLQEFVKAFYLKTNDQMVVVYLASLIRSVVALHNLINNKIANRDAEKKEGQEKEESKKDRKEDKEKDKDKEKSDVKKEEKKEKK
How it was run: as §1

[5] = target: UCHL1 (UniProt P09936)
Sequence of UCHL1 (P09936 whole entry, looked up): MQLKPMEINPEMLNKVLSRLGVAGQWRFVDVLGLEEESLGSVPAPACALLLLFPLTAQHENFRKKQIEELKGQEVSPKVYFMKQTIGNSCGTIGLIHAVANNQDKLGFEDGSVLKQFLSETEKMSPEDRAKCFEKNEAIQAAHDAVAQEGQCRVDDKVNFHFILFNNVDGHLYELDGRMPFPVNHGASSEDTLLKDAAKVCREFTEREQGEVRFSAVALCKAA
How it was run: as §1

[6] = target: T4, UCHL3 (UniProt P15374)
T4 sequence (whole entry): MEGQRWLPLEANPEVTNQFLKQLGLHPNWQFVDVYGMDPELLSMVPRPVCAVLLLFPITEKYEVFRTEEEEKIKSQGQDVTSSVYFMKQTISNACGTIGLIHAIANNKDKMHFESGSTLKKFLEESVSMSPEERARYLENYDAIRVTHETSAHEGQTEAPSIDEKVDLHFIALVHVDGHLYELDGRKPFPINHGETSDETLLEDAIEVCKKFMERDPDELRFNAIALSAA
How it was run: as §1

[7] = target: T5, UCHL5 (UniProt Q9Y5K5)
T5 sequence (whole entry): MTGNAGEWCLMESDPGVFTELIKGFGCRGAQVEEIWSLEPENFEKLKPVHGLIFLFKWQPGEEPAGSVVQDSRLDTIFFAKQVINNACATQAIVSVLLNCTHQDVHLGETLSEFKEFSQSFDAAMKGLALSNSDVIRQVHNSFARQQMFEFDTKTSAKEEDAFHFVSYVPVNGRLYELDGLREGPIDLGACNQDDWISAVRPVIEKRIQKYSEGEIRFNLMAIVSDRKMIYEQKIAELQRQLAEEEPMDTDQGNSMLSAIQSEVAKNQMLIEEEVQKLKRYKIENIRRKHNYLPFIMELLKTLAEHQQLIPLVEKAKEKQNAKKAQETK
How it was run: as §1

[8] = target: USP10 (UniProt Q14694)
Sequence of USP10 (Q14694 whole entry): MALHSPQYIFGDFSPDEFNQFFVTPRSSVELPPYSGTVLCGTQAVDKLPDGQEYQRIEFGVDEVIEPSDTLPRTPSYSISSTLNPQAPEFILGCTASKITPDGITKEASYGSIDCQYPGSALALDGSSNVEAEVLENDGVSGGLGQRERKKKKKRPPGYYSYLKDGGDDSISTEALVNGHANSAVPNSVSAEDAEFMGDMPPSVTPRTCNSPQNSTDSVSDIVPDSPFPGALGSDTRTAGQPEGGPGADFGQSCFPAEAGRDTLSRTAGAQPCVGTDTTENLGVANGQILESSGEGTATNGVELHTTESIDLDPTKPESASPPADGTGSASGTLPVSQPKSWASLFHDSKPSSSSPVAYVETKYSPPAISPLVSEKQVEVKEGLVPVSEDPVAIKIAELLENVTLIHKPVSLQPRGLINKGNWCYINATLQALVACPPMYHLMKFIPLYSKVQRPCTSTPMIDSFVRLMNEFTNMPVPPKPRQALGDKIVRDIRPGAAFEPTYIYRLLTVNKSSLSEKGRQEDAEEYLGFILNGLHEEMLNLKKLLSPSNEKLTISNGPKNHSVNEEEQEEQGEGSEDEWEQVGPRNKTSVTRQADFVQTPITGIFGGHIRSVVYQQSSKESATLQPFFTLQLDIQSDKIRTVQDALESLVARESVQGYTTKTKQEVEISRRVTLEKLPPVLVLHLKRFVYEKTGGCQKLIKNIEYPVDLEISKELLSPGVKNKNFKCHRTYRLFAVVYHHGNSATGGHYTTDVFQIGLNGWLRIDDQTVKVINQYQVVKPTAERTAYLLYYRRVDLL
How it was run: as §1

[9] = target: T6, USP15 (UniProt Q9Y4E8)
T6 sequence (whole entry): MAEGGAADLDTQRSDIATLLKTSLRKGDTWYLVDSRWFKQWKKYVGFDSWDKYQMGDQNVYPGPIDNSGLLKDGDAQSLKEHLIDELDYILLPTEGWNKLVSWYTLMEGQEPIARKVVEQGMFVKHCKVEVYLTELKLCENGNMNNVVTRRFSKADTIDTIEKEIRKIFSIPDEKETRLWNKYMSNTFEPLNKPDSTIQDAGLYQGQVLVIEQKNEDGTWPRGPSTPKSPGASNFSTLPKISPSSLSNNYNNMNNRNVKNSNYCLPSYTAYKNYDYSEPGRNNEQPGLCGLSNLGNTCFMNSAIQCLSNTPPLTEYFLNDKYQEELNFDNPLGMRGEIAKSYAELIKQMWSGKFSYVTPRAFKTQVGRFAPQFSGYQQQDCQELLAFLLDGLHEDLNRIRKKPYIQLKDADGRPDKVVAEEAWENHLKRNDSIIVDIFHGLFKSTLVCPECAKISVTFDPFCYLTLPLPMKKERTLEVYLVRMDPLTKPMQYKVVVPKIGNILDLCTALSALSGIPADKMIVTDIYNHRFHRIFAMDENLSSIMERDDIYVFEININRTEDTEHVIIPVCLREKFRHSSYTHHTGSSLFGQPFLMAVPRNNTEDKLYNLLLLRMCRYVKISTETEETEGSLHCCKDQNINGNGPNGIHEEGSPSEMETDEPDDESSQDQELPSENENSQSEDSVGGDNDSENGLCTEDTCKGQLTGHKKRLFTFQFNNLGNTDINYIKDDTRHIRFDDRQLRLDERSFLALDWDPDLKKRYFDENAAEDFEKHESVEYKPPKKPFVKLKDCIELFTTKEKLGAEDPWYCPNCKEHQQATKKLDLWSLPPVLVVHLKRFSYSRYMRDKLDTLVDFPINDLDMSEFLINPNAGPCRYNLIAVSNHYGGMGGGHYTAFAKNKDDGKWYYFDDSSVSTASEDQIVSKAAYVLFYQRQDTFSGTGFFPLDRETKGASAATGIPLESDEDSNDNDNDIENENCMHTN
How it was run: as §1

[10] = target: USP16 (UniProt Q9Y5T5)
Sequence of USP16 (Q9Y5T5 whole entry, looked up): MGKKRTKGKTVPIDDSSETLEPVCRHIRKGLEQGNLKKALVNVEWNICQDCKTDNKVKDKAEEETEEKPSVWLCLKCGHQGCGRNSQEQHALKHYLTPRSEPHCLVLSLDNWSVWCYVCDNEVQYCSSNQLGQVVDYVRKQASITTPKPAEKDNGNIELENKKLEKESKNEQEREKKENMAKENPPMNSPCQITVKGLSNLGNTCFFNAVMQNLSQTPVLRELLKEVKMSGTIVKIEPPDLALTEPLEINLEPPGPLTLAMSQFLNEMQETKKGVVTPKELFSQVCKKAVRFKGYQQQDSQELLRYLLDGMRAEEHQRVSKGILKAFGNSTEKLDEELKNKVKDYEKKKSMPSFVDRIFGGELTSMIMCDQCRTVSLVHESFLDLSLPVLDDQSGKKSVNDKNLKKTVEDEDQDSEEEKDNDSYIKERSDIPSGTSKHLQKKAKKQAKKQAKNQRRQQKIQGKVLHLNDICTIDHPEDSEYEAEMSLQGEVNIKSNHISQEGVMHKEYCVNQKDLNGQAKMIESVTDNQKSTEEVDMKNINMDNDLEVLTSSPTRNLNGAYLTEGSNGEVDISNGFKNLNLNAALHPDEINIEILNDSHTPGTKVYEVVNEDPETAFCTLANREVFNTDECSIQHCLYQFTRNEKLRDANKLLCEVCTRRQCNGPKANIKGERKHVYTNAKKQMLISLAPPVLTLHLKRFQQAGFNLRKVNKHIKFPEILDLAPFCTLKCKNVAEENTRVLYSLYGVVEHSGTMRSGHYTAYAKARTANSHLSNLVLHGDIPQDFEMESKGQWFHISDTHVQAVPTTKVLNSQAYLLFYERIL
How it was run: as §1

Measured: log2 ratio of Biotin-Ahx-Ub-VS probe labelling

Cc1n[nH]c(=O)c2c(NC(=O)CCl)oc(C)c12
inactive: [1] 0.111 | [2] -0.365 | [3] 0.175 | [4] 0.0225 | [5] -0.344 | [6] 0.303 | [7] -0.0452 | [8] -0.0909 | [9] -0.014 | [10] -0.0991

Reference: the supplement of paper PMC11732987, “Enantioselective OTUD7B fragment discovery through chemoproteomics screening and high-throughput optimisation” (Communications Chemistry, 2025)
